In PubChem BioAssay (NCATS):
Inconclusive results are not listed. Values without a mark were called inactive. The source made the active and inactive calls. Calls follow the shape of the dose curve; as a rule, active = well fitted cell-killing curve with a large enough effect; inconclusive = small, poorly fitted or top-dose-only effect, or effect the other way; inactive = no such curve, though single readings can be large or run the other way.

Assay: qHTS assay to identify small molecule inhibitors of chordoma cells - UCH-1 (AID 1259355); also: nearly all actives have a fitted effect of over 55% in size
Settings: UCH-1 chordoma viability, CellTiter-Glo, 48 h, combination, with auranofin plus four topoisomerase inhibitors; series mostly up to 46.1 µM; activity, negative = inhibition: at the top concentration
Method in brief: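 Screening used approved and investigational drugs in 15-point titration against 800 seeded cells per well. A fixed combination of auranofin with camptothecin, doxorubicin, rubitecan and topotecan followed compound addition, and growth was scored by CellTiter-Glo after 48hr.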
% is scaled to controls: 0 for no effect and ±100 for the full control effect.

Row | Compound | activity, negative = inhibition | Potency
1 | O=S(=O)(O)c1cc(I)c(O)c2ncccc12 | -3.97% | 
2 | Oc1cn2c(n1)Nc1ccc(Cl)c(Cl)c1C2 | -11.3% | 
3 | O=C1c2c(O)cccc2Cc2cccc(O)c21 | -20.5% | 
4 | NC(=O)N/N=C/c1ccc([N+](=O)[O-])o1 | -30.3% | 
5 | Cc1ncc(COP(=O)(O)O)c(C=O)c1O | -5.98% | 
6 | NC(=O)c1ncn([C@@H]2O[C@H](CO)[C@@H](O)[C@H]2O)c1N | 13.9% | 
7 | CC(C)(O)c1ccccc1CC[C@@H](SCC1(CC(=O)O)CC1)c1cccc(/C=C/c2ccc3ccc(Cl)cc3n2)c1 | -0.448% | 
8 | Cn1cc[nH]c1=S | -8.38% [at 20.6 µM] | 
9 | CO/N=C(\C(=O)N[C@@H]1C(=O)N2C(C(=O)O)=C(CSc3nc(=O)c(O)nn3C)CS[C@H]12)c1csc(N)n1 | -14.6% | 
10 | Oc1cccc(O)c1 | -19.7% | 
11 | CC(=O)O[C@@]12CO[C@@H]1C[C@H](O)[C@@]1(C)C(=O)[C@H](O)C3=C(C)[C@@H](OC(=O)[C@H](O)[C@@H](NC(=O)OC(C)(C)C)c4ccccc4)C[C@@](O)([C@@H](OC(=O)c4ccccc4)[C@H]21)C3(C)C | -14% | 
12 | Nc1ccc(S(=O)(=O)Nc2nccs2)cc1 | -24.6% | 
13 | CCN(CC)CCCC(C)Nc1c2ccc(Cl)cc2nc2ccc(OC)cc12 (centres undefined) | -13% | 
14 | O=C(O)c1ccccn1 | -26.8% | 
15 | CC[C@@]1(c2ccccc2)NC(=O)N(C)C1=O | -8.58% | 
16 | Cc1cc(O)cc2c1O[C@](C)(CCC[C@H](C)CCC[C@H](C)CCCC(C)C)CC2 | -13.6% | 
17 | NCCNCCNCCN | -26.5% | 
18 | CCN(CC)CCSC(=O)C(c1ccccc1)c1ccccc1 |  | inactive
19 | OCC(CO)N[C@H]1C[C@](O)(CO)[C@@H](O)[C@H](O)[C@H]1O | -16.2% | 
